# Among all 310,000 compounds or so, about 14,000 (4.5%) showed an effect of 50% or more. Effects have a minus sign here. The full list was thinned out, with strong results kept by preference.
# Target: human ether-à-go-go-related gene (hERG) potassium channel (human, UniProt Q12809)
# Experiment: primary screen, population patch clamp on CHO cells stably expressing hERG; higher = less effect of the substance
# 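Further: peak tail current of the secondary pulse compared with the same well before compound.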
# Chain of human ether-à-go-go-related gene (hERG) potassium channel (Q12809 whole entry, looked up): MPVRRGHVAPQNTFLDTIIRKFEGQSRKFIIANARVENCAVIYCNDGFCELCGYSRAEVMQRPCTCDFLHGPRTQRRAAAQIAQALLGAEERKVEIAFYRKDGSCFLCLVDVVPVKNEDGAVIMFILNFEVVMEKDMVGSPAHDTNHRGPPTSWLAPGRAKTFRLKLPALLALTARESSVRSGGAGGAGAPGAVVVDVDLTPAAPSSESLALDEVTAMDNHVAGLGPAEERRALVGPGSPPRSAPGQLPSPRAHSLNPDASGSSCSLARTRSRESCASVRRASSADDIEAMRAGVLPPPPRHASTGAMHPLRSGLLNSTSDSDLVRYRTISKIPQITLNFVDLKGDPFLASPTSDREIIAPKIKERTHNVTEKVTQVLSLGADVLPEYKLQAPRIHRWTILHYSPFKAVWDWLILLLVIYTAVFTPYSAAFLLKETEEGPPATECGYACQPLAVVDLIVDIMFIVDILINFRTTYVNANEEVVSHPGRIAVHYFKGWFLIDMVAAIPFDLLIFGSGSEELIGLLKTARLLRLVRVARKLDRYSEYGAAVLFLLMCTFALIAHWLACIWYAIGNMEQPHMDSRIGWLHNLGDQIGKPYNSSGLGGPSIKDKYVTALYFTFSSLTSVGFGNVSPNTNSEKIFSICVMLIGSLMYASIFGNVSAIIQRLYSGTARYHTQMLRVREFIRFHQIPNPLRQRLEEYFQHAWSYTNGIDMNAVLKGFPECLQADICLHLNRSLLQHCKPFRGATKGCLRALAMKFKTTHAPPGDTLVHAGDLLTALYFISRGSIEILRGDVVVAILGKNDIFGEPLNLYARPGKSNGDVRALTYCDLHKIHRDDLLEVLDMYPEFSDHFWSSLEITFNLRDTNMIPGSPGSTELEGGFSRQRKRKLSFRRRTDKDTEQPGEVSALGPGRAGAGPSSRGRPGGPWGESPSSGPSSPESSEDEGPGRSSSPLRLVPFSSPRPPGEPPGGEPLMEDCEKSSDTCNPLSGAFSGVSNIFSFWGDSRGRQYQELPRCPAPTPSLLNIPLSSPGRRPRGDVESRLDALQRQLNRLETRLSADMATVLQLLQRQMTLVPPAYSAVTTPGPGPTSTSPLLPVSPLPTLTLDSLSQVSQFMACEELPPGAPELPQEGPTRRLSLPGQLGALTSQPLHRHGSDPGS
row,SMILES,"hERG current change (%, negative = inhibition) at 10uM [%]"
1,CN(C)P1(N(C)C)=Nc2c(c(N)nn2C)C(c2ccccc2)=N1,-6.87
2,COc1ccc(CCC(=O)NNC(=O)Nc2ccccc2Cl)cc1,4.25
3,C=CCNC(=O)c1onc(CSc2ccc(F)c(F)c2)c1C(=O)NCC=C,-64.5
4,Cc1ccc(NC(=S)NCC2CCN(C(C)c3ccccc3)C2)cc1C (centres unmarked),-44.6
5,COc1ccc(/C(C)=N/NC(=O)Cc2ccc(Cl)cc2)cc1,14.6
6,OCCNCC(O)Cn1c2ccccc2c2ccccc21 (centres unmarked),10.2
7,COc1ccc(C(=O)N2C(=S)NC(=O)/C2=C\c2ccc(C)cc2)cc1,-2.42
8,O=C(COC(=O)Cc1ccsc1)NCc1ccccc1,19.6
9,Cc1ccc(S(=O)(=O)N2CCN(Cc3nc4ccccc4n3C)CC2)cc1,-53.5
10,O=C(CSc1nnc2ccccn12)NC(=O)NC1CCCC1,13.4
11,CN1CC(C(=O)c2ccc([N+](=O)[O-])cc2)C(c2ccc(Cl)cc2)C1 (centres unmarked),-75.6
12,O=C(COC(=O)COc1ccccc1[N+](=O)[O-])Nc1cccc(Br)c1,9.05
13,COc1ccc(-c2cccc(C(=O)Nc3ccc(C)cc3)c2)cc1,16.9
14,O=C(c1cn(CC2CCCCC2)nn1)N1CCN(c2ccc(F)cc2)CC1,-52.5
15,CCNC(=O)CSc1nc(-c2ccccc2)cs1,-4.81
16,Cc1[nH][nH]c(=O)c1C(c1ccc(O)c(Br)c1)c1c(C)[nH][nH]c1=O,4.34
17,COc1ccc2ccccc2c1C1CC(=O)N2CN(C)CSC2=C1C#N (centres unmarked),12.7
18,COc1cc(CCC(=O)N2CCN(c3ncccn3)CC2)cc(OC)c1OC,11.8
19,CC1Cc2ccccc2N1S(=O)(=O)c1cccc(C(=O)Nc2cccnc2)c1 (centres unmarked),-60.2
20,CN1CCN(C(=O)/C(=C\c2cccs2)NC(=O)c2cccs2)CC1,-72.5
21,C=CCn1c(NCc2ccc(OC)cc2)nc2ccccc21,-17.2
22,COc1ccc(-n2c(C)c3c(OC)cccc(=O)c3c2C)cc1,-60.2
23,O=C(Nc1cccc(F)c1)c1ccc(S(=O)(=O)NCC2CCCO2)cc1 (centres unmarked),-12.2

row,SMILES,"hERG current change (%, negative = inhibition) at 10uM [%]"
1,CC(=O)c1ccc(N2CCN(C(=O)Nc3ccc(C)cc3)CC2)cc1,-4.03
2,O=C(CN(Cc1ccccc1)S(=O)(=O)c1ccccc1)N/N=C/c1ccc2c(c1)OCO2,8.28
3,O=C(NCCCn1ccnc1)C(Cl)(Cl)Cl,-0.517
4,CCOC(=O)N1CCN(C(=O)/C(=C\c2cccs2)NC(=O)c2cccs2)CC1,-71.8
5,CN1C(=O)c2ccc(NC(=O)c3c(F)c(F)c(F)c(F)c3F)cc2C1=O,18.3
6,COc1ccc(C/C(N)=N/OC(=O)c2cccs2)cc1,12.8
7,CC[n+]1c(/C=C2/C=C(C)CC(C)C2)sc2ccccc21.[I-] (centres unmarked),-3.25
8,CCOC(=O)Cn1c(=N)n(CCOc2cccc(C)c2)c2ccccc21.Cl,-62.2
9,O=C(NCC(=O)N(c1ccc(Cl)cc1)C(C(=O)NC1CCCC1)c1ccncc1)c1ccco1 (centres unmarked),-5.29
10,Cc1sc2nc(CN3CCOCC3)[nH]c(=O)c2c1-c1ccccc1,2.19
11,CCN1CCCC1CNC(=O)Cn1cnc2sc(C)c(S(=O)(=O)N3CCC(C)CC3)c2c1=O (centres unmarked),-14.5
12,CSCCC(NC(=O)c1ccc([N+](=O)[O-])cc1Cl)C(=O)OCC(=O)NCC(F)(F)F (centres unmarked),-16.7
13,O=C(Nc1ccccc1F)c1ccc2c(c1)CCN2S(=O)(=O)c1ccccc1,19.5
14,Cc1nn(C)c(C(=O)Nc2ccc(S(=O)(=O)NC34CC5CC(CC(C5)C3)C4)cc2)c1Br,9.77
15,Cc1ccc(S(=O)(=O)N(CC(=O)NCc2ccco2)Cc2ccc(F)cc2)cc1,-67.1
16,CC[N+](CC)(CC)CC(=O)Nc1ccc(SC(F)F)cc1.[Cl-],-3.41
17,COc1ccc(N(C(=O)CNC(=O)c2cccs2)C(C(=O)NCC2CCCO2)c2ccccc2)cc1OC (centres unmarked),4.94
18,Cc1nc(C(C)NC(=O)CCc2nnc(-c3ccsc3)o2)cs1 (centres unmarked),15.8
19,Cc1ccc(C(=O)CSc2nc3ccccc3c(=O)n2N)o1,-1.95
20,Cc1nc(CCNC(=O)Cc2ccc(F)cc2)cs1,18.9
21,COc1ccccc1CCC(=O)N1CCC(n2nccc2NC(=O)C2CCOC2)CC1 (centres unmarked),23.1
22,COc1ccc(C(=O)Nc2nc3ccc(OC)cc3s2)cc1,12.6
23,Cc1ccc(C)c2c1N(Cc1ccccc1)C(=O)C21OCCO1,-21.8

row,SMILES,"hERG current change (%, negative = inhibition) at 10uM [%]"
1,Clc1ccc(-c2cn3nc4c(nc3n2)CCCC4)cc1,-15.3
2,Fc1ccc(CN2CCN(C(c3ccccc3)c3ccccc3)CC2)cc1.O=C(O)C(=O)O,15
3,c1ccc(-c2nc(NC3CCCC3)c3ccccc3n2)cc1,20.5
4,N#CC1(NC(=O)COC(=O)c2cc(=O)[nH]c3ccccc23)CCCCC1,14
5,CCOC(=O)C1(CCCc2ccccc2)CCN(C(=O)COC)CC1,-25.9
6,Cc1ccc(-n2nc3c(=O)n(CCCC(=O)NCc4ccc(Cl)cc4)nc(C)c3c2C)cc1,4.82
7,C=CCN(CC=C)C(=O)C1CCN(S(=O)(=O)c2ccc(-n3cnnn3)cc2)CC1,-54.4
8,Cn1sc(NC(=O)c2ccc(Cl)cc2)nc1=O,7.93
9,CC(=O)N1CCN(c2ccc([N+](=O)[O-])c(NCc3cccnc3)c2)CC1,-22.3
10,COc1cccc(C2c3[nH]c4ccccc4c3C[C@H]3C(=O)N(c4ccccc4C(=O)NCCCN4CCOCC4)C(=O)N23)c1 (some centres unmarked),-19.9
11,C=CCn1c(NC(=O)c2ccc(C)cc2)nc2ccccc21,6.35
12,O=C(Nc1ccc(F)cc1)N1CCN(c2ccc(F)cc2)CC1,-67.8
13,COc1ccc(C(=O)Cn2nc(CNc3ccc(Br)cc3)[n+]3c2CCCCC3)cc1.[Br-],15.4
14,c1csc(-c2nc(NCC3CCCO3)c3ccccc3n2)c1 (centres unmarked),-20.5
15,CCOC(=O)C1CCN(C(=O)COc2ccc(Cl)cc2Cl)CC1,-40.7
16,COC(=O)COc1ccc(C(c2c(C)[nH][nH]c2=O)c2c(C)[nH][nH]c2=O)cc1,15.1
17,O=C1CCc2cc(S(=O)(=O)NCc3ccccc3Cl)ccc2N1,-23.4
18,CC1CCCN(S(=O)(=O)c2cc3c4c(c2)CCN4C(=O)CC3)C1 (centres unmarked),-6.07
19,COc1cc2cc(C)c(SCC(=O)N3CCOCC3)nc2cc1OC,-1.12
20,O=C(Nc1ccnn1C1CCN(Cc2ccc(CO)o2)CC1)c1ccccc1,1.16
21,O=C(COc1ccc(S(=O)(=O)N2CCOCC2)cc1)N1CCOCC1,10.6
22,CCN(CC)C(=O)c1ccc(NC(=O)c2ccc(N3CCCC3=O)cc2)cc1,5.47
23,COc1ccc(-n2c(CSc3nc(C)cc(C)n3)nnc2SCC(=O)Nc2nccs2)cc1,-13.2

row,SMILES,"hERG current change (%, negative = inhibition) at 10uM [%]"
1,O=C(NC1CCN(C(=O)Nc2ccccc2)CC1)C1CCCCC1,-7.88
2,CC[n+]1c(/C=C/Nc2ccccc2)oc2ccccc21.[I-],-70.4
3,COc1ccc(OC)c(NC(=S)NCc2cccs2)c1,-18.3
4,CCc1n[nH]c(=S)n1/N=C/c1c(C)nn(-c2ccccc2)c1Cl,21.4
5,Cc1cnc(C(=O)N2CCc3c([nH]c4ccccc34)C2c2ccc(F)cc2)cn1 (centres unmarked),-39.8
6,CCCC(=O)Nc1ccc2c(c1)nc1n2CCOC1,6.13
7,COC(=O)c1ccc(Nc2cc(C)nc3ccccc23)cc1.Cl,-37.3
8,O=C(CCCCCn1c(=S)[nH]c2ccc(N3CCOCC3)cc2c1=O)NCc1ccccc1,12
9,Cc1ccc(N(CC(O)CN2CCCCC2)S(=O)(=O)c2ccccc2[N+](=O)[O-])cc1 (centres unmarked),-70.9
10,CC(=O)N1CCN(c2ccc(NC(=O)c3ccc(F)cc3)cc2)CC1,-57.7
11,O=C(NCCc1ccccc1)c1cnc2ccccn2c1=O,-12
12,Cc1cccc(C)c1NC(=O)N1CCCC1C(=O)Nc1ccc(-n2cnnn2)cc1 (centres unmarked),-35.8
13,Cc1cc(OCCCn2ccnc2)ccc1[N+](=O)[O-].O=C(O)C(=O)O,-2.51
14,COc1cccc(-c2nc(N3CCCC3)c3ccccc3n2)c1O,-5.65
15,CC(NC(=O)C1CCN(C(=O)c2ccc(F)cc2)CC1)c1ccc(-n2ccnc2)cc1 (centres unmarked),-64.7
16,Cc1cccc(N2CCN(S(=O)(=O)c3ccc4c(c3)NC(=O)C(C)S4)CC2)c1C (centres unmarked),-2.54
17,COC(=O)c1c(NC(=O)C(C)C)sc2c1C(C(=O)OC)CC2 (centres unmarked),11.8
18,C=CCn1c(Cc2cccs2)nnc1SCC(=O)Nc1cc(OC)cc(OC)c1,-27.8
19,COc1cc2occc2c2oc(=O)ccc12,0.24
20,CCOC(=O)c1c(C)n(CC(O)CN2CCOCC2)c2cc(Br)c(OC)cc12.Cl (centres unmarked),-24

# Source: article PMC4336329 (PLoS ONE, 2015)
